D1 antagonist – human D1 dopamine receptor antagonism | HEK293 TREx D1 cells, calcium flux, dopamine EC80; hits give low values | AID 504652 | P21728 | activity change, negative = inhibition, % at 10 µM | 360,000 compounds, 3.2% hits; in the data active = activity change below about -30%; also: % is scaled to controls: 0 for no effect and ±100 for the full control effect
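Cells carrying a force-coupled, tetracycline-inducible human D1 receptor report calcium flux. Each well gets a 10 s baseline, compound with 180 s monitoring, then an EC80 dopamine stimulus with a second 180 s kinetic read.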
TRHR PAM – allosterically enhances the human TRH receptor; TRHR cells, fluo-8 calcium fluorescence, EC20 TRH enhancement; enhancement, % at 2 µM; 360,000 compounds, 0.66% hits; in the data active = enhancement above about 30%; also: 0% is about no effect
Target sequence (P34981 whole entry, looked up): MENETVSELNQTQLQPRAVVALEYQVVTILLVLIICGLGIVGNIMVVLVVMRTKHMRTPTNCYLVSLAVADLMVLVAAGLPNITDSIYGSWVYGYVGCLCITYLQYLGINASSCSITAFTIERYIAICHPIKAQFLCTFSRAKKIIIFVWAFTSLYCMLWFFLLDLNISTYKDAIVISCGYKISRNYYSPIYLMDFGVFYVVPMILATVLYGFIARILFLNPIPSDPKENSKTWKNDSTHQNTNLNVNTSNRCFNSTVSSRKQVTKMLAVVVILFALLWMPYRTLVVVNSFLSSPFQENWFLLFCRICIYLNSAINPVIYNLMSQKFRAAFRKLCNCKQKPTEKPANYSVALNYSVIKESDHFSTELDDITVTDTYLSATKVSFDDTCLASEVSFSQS
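TRHR-expressing cells loaded with fluo-8 calcium dye were read kinetically (ex 480/em 530) during compound addition, then stimulated with an EC20 of TRH (10 nM final). Enhancement of the Gq-mediated intracellular calcium response was scored.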
D1 PAM – human D1 dopamine receptor positive modulation. P21728. HEK293 TREx D1 cells, calcium flux, dopamine EC20 potentiation. potentiation, % at 10 µM. 360,000 compounds, 0.036% hits. AID 504651; in the data active = potentiation above about 30%; also: 0% is about no effect
TRHR ag – agonists of human TRH receptor | TRHR cells, calcium flux fluo-8, FDSS agonist mode | activation, % at 2 µM | 360,000 compounds, 0.18% hits; also: 0% is about no effect
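Steps: seed TRHR cells overnight; add fluo-8 no-wash Ca dye, RT 30 min–1.5 h; record 10 s baseline; pin-transfer compounds; monitor fluorescence 1 cycle/s for the agonist window. Calcium increases flag candidate agonists.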
D1 ag – agonists of human D1 dopamine receptor | P21728 | HEK293 T-REx D1 cells, calcium flux, agonist mode | activation, % at 2 µM | 360,000 compounds, 1% hits | AID 504660; also: 0% is about no effect
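Tetracycline-induced HEK293 TREx D1 cells, force-coupled to calcium signalling, were dye-loaded with a no-wash calcium kit. Compound was pin-added after a 10 s baseline. Fluorescence was read kinetically at 1 cycle/s for 180 s, with calcium rises flagged as agonism.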
* hit, by the source's call; · = no result given. Only some compounds are listed: those with a hit (about 4.7% of all), similar ones and a draw of the others. Rule as the data show it, unless noted: active = activation above about 30%; inactive = the rest.

SMILES	D1 antagonist	TRHR PAM	D1 PAM	TRHR ag	D1 ag
c1ccc(Nc2nc(N3CCOCC3)nc(N3CCOCC3)n2)cc1	-8.1	39.4*	2.2	0.3	1.1
CCOC(=O)c1c(C)[nH]c(C(=O)OCC(=O)Nc2ccccc2)c1C	-73.0*	5.5	-11.8	0.3	26.0
COCCNC(=O)Cn1cc(/C=C(\C#N)C(=O)NC2CCCC2)c2ccccc21	-4.0	-16.8	32.9*	-0.4	1.4
COc1ccc(-c2nonc2NC(=O)c2ccco2)cc1OC	-36.9*	0.3	2.8	-0.2	1.0
Fc1ccc(C2=CC(c3ccc(Br)o3)n3ncnc3N2)cc1 (centres undefined)	-21.6	-1.5	2.2	3.6	7.4
CN1CCC(N(C)S(=O)(=O)c2ccc(NC(=O)COc3ccc(F)cc3)cc2)CC1	-25.7	7.2	-7.8	0.4	23.9
CCOCCCNC(=O)CCCn1nc(C)n2c(cc3sccc32)c1=O	-39.2*	-1.2	-6.8	0.4	-0.7
Cc1ccc(CN2CCC(c3nc4ccc(Cl)cc4[nH]3)CC2)cc1	-30.8*	7.3	-5.9	0.8	19.4
Cc1cc(NC(=O)CSc2nc(-c3cccc(F)c3)nc3c2c(=O)n(C)c(=O)n3C)no1	-0.1	-1.7	-1.4	0.0	0.3
CC(=O)c1c(C)[nH]c(C(=O)N2CCc3ccccc3C2)c1C	5.4	8.4	-1.6	-0.4	4.7
O=C(Nc1nnc(C2=COCCO2)o1)c1ccc(Cl)cc1	-21.5	11.8	5.1	-0.1	-0.5
CCCc1cc(NCCCN(C)C)n2c(nc3ccccc32)c1C#N	-38.0*	-4.3	-7.0	0.2	0.8
COc1ccc(C)cc1Nc1n[n+](C)c(-c2ccc(O)cc2O)s1	-30.1*	12.6	-7.1	0.2	0.3
O=c1c2sc3ccccc3c2n(Cc2cccc(C(F)(F)F)c2)c(=O)n1Cc1ccco1	-14.2	-1.5	-1.9	0.0	3.3
O=C(Nc1cc(F)ccc1F)N1CCC(CN2CCCC2)CC1	4.2	8.0	2.5	0.0	-1.7
CCc1ccc2[nH]c(=O)c(CN(Cc3ccccc3)Cc3nnnn3Cc3ccco3)cc2c1	7.2	-0.6	3.5	0.9	5.1
CCN(CC)S(=O)(=O)c1ccc2c(c1)c(=O)c(C(=O)N(C)Cc1ccccc1)cn2C	-6.6	-3.5	0.9	-1.0	-0.7
O=C1CCC(=O)N1CN(Cc1ccco1)CN1C(=O)CCC1=O	-77.4*	-7.3	-6.3	0.0	1.0
CCOC(=O)CSc1nc(-c2ccccc2)nc2ccc(C)cc12	-35.1*	-1.4	-3.1	2.8	4.7
O=C(COc1ccccc1Cl)OCc1cc(=O)n2nc(C3CCCCC3)sc2n1	-22.7	-6.2	-6.8	-0.5	4.3
O=C1CS(=O)(=O)C2(C(=O)N(Cc3cccc(F)c3)c3ccccc32)N1c1ccccc1 (centres undefined)	-1.4	10.3	1.9	-0.6	5.4
CC(=O)c1c(C)[nH]c(C(=O)NCc2ccco2)c1C	-64.5*	-0.8	-8.3	-0.2	1.6
CCn1c(=O)c2cc(C(=O)NCc3ccc(F)cc3Cl)sc2c2ccccc21	4.2	5.3	-4.0	0.0	1.4
CC(C)CN1C(=O)c2ccccc2C1(O)Cc1ccccc1 (centres undefined)	-37.0*	1.1	-1.4	-0.6	5.4
COc1ccc(C(=O)NCCc2nc3ccccc3[nH]2)cc1	-1.7	3.1	-0.1	-0.9	2.3
SMILES	D1 antagonist	TRHR PAM	D1 PAM	TRHR ag	D1 ag
COc1ccc(S(=O)(=O)N2CCN(CCOc3ccccc3Cl)CC2)cc1OC	-50.9*	0.6	-14.4	-0.3	6.1
CCN(CC)CCNC(=O)c1ccc2c(=O)n3nc(Nc4cccc(Cl)c4C)sc3nc2c1	-55.9*	4.2	-3.1	-1.2	2.5
Cc1ccc(N/N=C(\C#N)C(=O)c2ccsc2)cc1	-46.6*	5.1	-5.2	0.7	8.6
COc1cc(NC(=O)C(OC(=O)CNC(=O)c2ccccc2)c2ccccc2)cc(OC)c1 (centres undefined)	21.5	3.9	10.9	-1.0	2.0
CCOc1ccc(N2C(=O)CC(NC3CCN(C(=O)c4cccc(Cl)c4)CC3)C2=O)cc1 (centres undefined)	-0.2	-2.8	-0.3	-0.5	6.2
Fc1ccc(-c2cc(C(F)(F)F)nc(NCC3CCCO3)n2)cc1 (centres undefined)	42.0	6.5	1.9	-1.1	32.2*
Cc1ccc(OCC(=O)Nc2ccc([N+](=O)[O-])cc2)cc1	-38.5*	-3.2	-3.8	-0.9	6.8
COc1ccccc1NC(=O)C(Cc1ccccc1)NS(=O)(=O)c1ccc2c(c1)CCN2C(C)=O (centres undefined)	1.3	-4.5	0.1	-0.9	1.9
CC(=O)Nc1nonc1-c1nnc(SCC(=O)Nc2cc(Cl)ccc2C)n1C	6.4	-6.5	-1.3	-0.1	0.5
CCN1CCN(c2ncnc3c2cnn3-c2cc(Cl)ccc2C)CC1	-16.5	-1.8	0.7	0.1	1.0
CC1CN(C(=O)Nc2ccc3snnc3c2)c2ccccc21 (centres undefined)	-62.5*	-1.0	-6.8	0.7	4.4
C(=N\N1CCN(Cc2ccccc2)CC1)/c1ccc(-c2ccccc2)cc1	·	0.5	-6.7	0.5	1.1
C/C(=C\C=C(C#N)C#N)c1cc(C#N)c(N)o1	21.0	-5.6	-8.9	10.5	62.7*
Clc1ccc2c(NCc3ccccc3)ccnc2c1	-37.5*	16.6	-4.8	2.0	20.8
COc1cccc2cc(C(=O)NCCc3c(C)[nH]c4ccc(F)cc34)c(=O)oc12	-4.0	38.7*	-4.0	-0.6	0.0
Cc1cc(Cl)ccc1NC(=O)Cn1nc(C)c2c(C)n(-c3ccccc3)nc2c1=O	-6.6	2.9	-0.7	-0.5	0.7
COc1ccc(CCN2CC(C(=O)Nc3ccc4c(c3)OCO4)CC2=O)cc1OC (centres undefined)	-4.0	-11.3	0.1	-0.1	2.9
CCOc1cccc(-c2c(C(=O)N/N=C/c3ccncc3)nnn2-c2nonc2N)c1	11.8	3.9	17.4	0.4	5.2
COc1ccccc1C(=O)Nc1cccc(C(=O)OCc2cc(=O)n3cc(C)sc3n2)c1	-31.0*	-0.1	1.3	-0.9	-0.4
COc1ccc(OC)c(-c2cc(C(F)(F)F)c3c(n2)sc2c(O)cc(=O)[nH]c23)c1	10.2	-6.1	-7.8	1.3	5.2
O=C(NCc1ccccc1Cl)c1nnc(Cc2cccc(F)c2)o1	11.3	-8.0	0.7	0.4	11.6
Cc1ccc(NC2=CC(=O)C(=O)c3ccccc32)cc1	1.1	0.7	1.2	-0.2	-0.8
COc1cccc(CSc2nc3n(n2)C(c2cccc(F)c2)C(C(=O)Nc2ccccc2C)=C(C)N3)c1 (centres undefined)	-11.5	0.0	-3.3	0.6	9.8
O=c1[nH]c(-c2ccncc2)nc2ccccc12	-4.6	-4.2	0.3	0.0	2.8
CCN(c1ccccc1)S(=O)(=O)c1nnc(NC(=O)c2ccccc2)s1	5.6	6.9	-1.9	0.3	-0.3
